Bioassay records deposited in PubChem BioAssay by Broad Institute.
This excerpt belongs to a sample that is enriched for hits.
IDE exosite FP: displaces the probe from the exo-site of human IDE; z-score at 20 µM; P14735; 17,000 tested, 6.3% active; purified IDE, FL-6b probe fluorescence polarization; hits give low values;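 active = z-score of -3 or lower, meaning strong loss of probe binding signal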;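 also: His-tagged human IDE residues 42-1019 made in E. coli with 30 nM FL-6b probe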
Target sequence (P14735 42-1019 limits assumed): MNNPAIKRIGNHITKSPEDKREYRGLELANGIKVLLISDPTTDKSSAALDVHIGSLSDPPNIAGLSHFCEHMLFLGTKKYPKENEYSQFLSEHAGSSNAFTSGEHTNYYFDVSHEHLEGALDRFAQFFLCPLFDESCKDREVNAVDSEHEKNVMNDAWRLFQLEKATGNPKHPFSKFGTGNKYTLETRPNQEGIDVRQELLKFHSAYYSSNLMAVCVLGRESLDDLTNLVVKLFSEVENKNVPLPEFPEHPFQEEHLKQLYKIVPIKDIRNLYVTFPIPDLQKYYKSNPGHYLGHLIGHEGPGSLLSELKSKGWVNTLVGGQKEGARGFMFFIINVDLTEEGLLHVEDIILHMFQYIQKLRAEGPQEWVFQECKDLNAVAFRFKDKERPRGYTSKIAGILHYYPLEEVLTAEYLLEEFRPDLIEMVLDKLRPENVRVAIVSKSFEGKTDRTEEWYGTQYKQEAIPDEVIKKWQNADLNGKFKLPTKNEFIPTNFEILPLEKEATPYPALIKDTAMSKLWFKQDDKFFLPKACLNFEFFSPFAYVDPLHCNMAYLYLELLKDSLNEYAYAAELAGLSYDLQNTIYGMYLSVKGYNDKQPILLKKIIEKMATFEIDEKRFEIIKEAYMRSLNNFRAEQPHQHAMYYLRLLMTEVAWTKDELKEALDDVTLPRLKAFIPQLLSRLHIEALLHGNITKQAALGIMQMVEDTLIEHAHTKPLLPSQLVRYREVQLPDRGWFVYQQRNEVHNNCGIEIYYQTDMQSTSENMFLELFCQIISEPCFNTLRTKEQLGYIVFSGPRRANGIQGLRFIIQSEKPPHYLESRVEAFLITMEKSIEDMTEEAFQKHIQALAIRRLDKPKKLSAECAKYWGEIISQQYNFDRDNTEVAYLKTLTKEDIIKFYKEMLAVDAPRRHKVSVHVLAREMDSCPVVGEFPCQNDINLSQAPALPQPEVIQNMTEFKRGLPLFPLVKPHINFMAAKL
* marks the source's active call; other numbers are inactive results.

SMILES	IDE exosite FP
CC(=O)NC[C@@H]1[C@@H](c2ccc(-c3ccccc3)cc2)[C@H](CO)N1C(=O)C1CC1	2.8
CC(=O)N1CCCCN2[C@H](C1)[C@@H](c1ccc(-c3cccc(C)c3)cc1)[C@@H]2CO	-14*
C[C@@H]1CN([C@H](C)CO)C(=O)c2cc(C3=CCCC3)cnc2O[C@@H]1CN(C)C(=O)Nc1ccc(C(F)(F)F)cc1	-0.044
COc1ccc(-c2ccc([C@@H]3[C@@H](CO)N4C(=O)CN(C(=O)NC(C)C)C[C@H]34)cc2)cc1	-2.7
O=C(c1ccc(F)cc1)N1CC(=O)N2[C@H](CO)[C@@H](c3ccc(C#CC4CC4)cc3)[C@@H]2C1	1.4
O=C(Nc1cc(F)ccc1F)N[C@@H]1CC[C@@H](CCn2cc(C3CCCCC3)nn2)O[C@@H]1CO	0.2
N#C[C@H]1[C@@H](c2ccc(C3=CCCC3)cc2)[C@H](CO)N1C(=O)Cc1ccncc1	4
CC(=O)N1CC(=O)N2[C@H](CO)[C@@H](c3ccc(C#CC(C)C)cc3)[C@H]2C1	-0.46
CCC(=O)N1CC(=O)N2[C@H](C1)[C@H](c1ccc(-c3ccccc3F)cc1)[C@@H]2CO	-3.5*
CCCNC(=O)N1CC(=O)N2[C@H](C1)[C@@H](c1ccc(-c3ccc(F)cc3)cc1)[C@@H]2CO	0.76
CCCC#Cc1ccc([C@@H]2[C@H](CO)N3CCCCN(CC4CCOCC4)C[C@@H]23)cc1	3.2
OC[C@@H]1[C@H](c2ccc(/C=C/c3ccccc3)cc2)[C@H]2CN(Cc3cccnc3)CCCCN12	-5.4*
O=C(c1ccc(F)cc1)N1CC(=O)N2[C@H](CO)[C@H](c3ccc(-c4ccccc4F)cc3)[C@H]2C1	3
CO[C@H]1CN(C)C(=O)c2cc(NC(=O)C3CCCCC3)ccc2OC[C@@H](C)N(Cc2cccnc2)C[C@@H]1C	2
CCCNC(=O)N1CC(=O)N2[C@H](CO)[C@@H](c3ccc(-c4ccc(C)cc4)cc3)[C@H]2C1	-3.1*
N#C[C@@H]1[C@H](c2ccccc2C2=CCCC2)[C@@H](CO)N1C(=O)c1ccccn1	0.48
COc1ccccc1NC(=O)N1CC(=O)N2[C@H](C1)[C@H](c1ccc(-c3ccc(F)cc3)cc1)[C@@H]2CO	2.2
CS(=O)(=O)N1[C@@H](C#N)[C@H](c2ccc(C#CC3CCCC3)cc2)[C@@H]1CO	0.41
CN(C)CC#Cc1ccc([C@@H]2[C@@H](CO)N3CCCCN(C(=O)c4ccc5c(c4)OCO5)C[C@@H]23)cc1	4.1
Cc1ccc(S(=O)(=O)Nc2cccc3c2O[C@@H](CN(C)C(=O)Nc2ccc(C(F)(F)F)cc2)[C@H](C)CN([C@H](C)CO)C3=O)cc1	-0.73
COc1ccccc1-c1ccc([C@@H]2[C@@H](C#N)N(C(=O)NC3CCCCC3)[C@@H]2CO)cc1	-10*
CCC(=O)Nc1ccc2c(c1)C(=O)N(C)C[C@H](OC)[C@H](C)CN(Cc1nccs1)[C@@H](C)CO2	-0.67
COc1ccc(C#Cc2ccc([C@@H]3[C@H]4CN(C(=O)c5ccccc5)CC(=O)N4[C@H]3CO)cc2)cc1	2.1
COc1ccc(-c2ccc([C@H]3[C@@H](CO)N4C(=O)CN(C(=O)NC(C)C)C[C@H]34)cc2)cc1	-0.41
CC(=O)NC[C@@H]1[C@@H](c2ccc(-c3cccc(F)c3)cc2)[C@H](CO)N1C(C)=O	-0.084
SMILES	IDE exosite FP
O=C(C1CCC1)N1CC(=O)N2[C@H](C1)[C@@H](c1ccc(-c3cccnc3)cc1)[C@@H]2CO	-1.7
COc1cc(CN2CC3(CN(C(=O)CN4CCOCC4)C3)c3c(n(C)c4cc(OC)ccc34)[C@H]2CO)cc(OC)c1	-0.49
O=C(c1ccccn1)N1CC(=O)N2[C@@H](CO)[C@H](c3ccc(C#Cc4ccccc4)cc3)[C@@H]2C1	-9.7*
O=S(=O)(c1ccccc1F)N1CCCCN2[C@H](C1)[C@H](c1ccc(-c3ccccc3)cc1)[C@@H]2CO	0.64
CN(C)C(=O)c1cccc(-c2ccc([C@H]3[C@@H](CO)N4C(=O)CN(C(=O)Cc5ccccc5)C[C@@H]34)cc2)c1	1.6
COCC(=O)N1CCCCN2[C@H](CO)[C@H](c3ccc(-c4cccc(C)c4)cc3)[C@@H]2C1	1.6
O=C(Nc1ccccc1)N1CC(=O)N2[C@H](CO)[C@H](c3ccc(C#CC4CC4)cc3)[C@H]2C1	-0.6
C/C=C/c1ccc([C@@H]2[C@@H](CO)N3C(=O)CN(Cc4ccccc4)C[C@@H]23)cc1	0.86
COc1cccc(-c2ccc([C@H]3[C@H]4CN(S(=O)(=O)c5cn(C)cn5)CCCCN4[C@H]3CO)cc2)c1	-0.71
O=C(CN1CCOCC1)N1CC2(C1)[C@H](c1ccccc1)[C@H](CO)N2Cc1cccc(F)c1	1
COCC(=O)N1CC(=O)N2[C@H](CO)[C@H](c3ccc(C#CC4CCCCC4)cc3)[C@@H]2C1	1.8
CCC(=O)N1[C@H](CO)[C@H](c2ccc(-c3cccc(F)c3)cc2)[C@@H]1CN(C)C(C)=O	1.6
O=C(c1ccccc1F)N1CC[C@H]2[C@H](CO)Nc3ccc(Br)cc3[C@H]21	1.4
O=C1CNC[C@@H]2[C@H](c3ccc(-c4ccccc4F)cc3)[C@@H](CO)N12	0.6
CCCNC(=O)N1C[C@H]2[C@@H](c3ccccc31)[C@H](CO)N2C(=O)CN1CCOCC1	3.3
O=C(c1ccc(F)cc1)N1CC(=O)N2[C@H](C1)[C@@H](c1ccc(-c3ccccc3F)cc1)[C@@H]2CO	3.9
CN1c2ccc(C#Cc3cccnc3)cc2[C@@H]2[C@@H](CCN2C(=O)CN2CCOCC2)[C@H]1CO	-1.2
COc1ccccc1C#Cc1ccc([C@H]2[C@@H](CO)N3CCCCN(C(=O)C4CCC4)C[C@H]23)cc1	-10*
COc1ccc(-c2ccc([C@@H]3[C@@H](CO)N4C(=O)CN(Cc5ccccc5)C[C@H]34)cc2)cc1	0.35
COc1ccc(-c2ccc([C@H]3[C@H](CO)N[C@@H]3C#N)cc2)cc1	1.6
O=C(Nc1cc(F)ccc1F)N1CCCCN2[C@H](C1)[C@@H](c1ccc(-c3ccccc3)cc1)[C@@H]2CO	4.8
Cc1ccccc1-c1ccc([C@@H]2[C@@H](CO)N3C(=O)CN(C(=O)Nc4ccc(F)cc4)C[C@@H]23)cc1	-11*
CN1C(=O)c2cc(NS(=O)(=O)c3ccccc3F)ccc2OC[C@H]2O[C@@H](CC(=O)NC3Cc4ccccc4C3)CC[C@@H]21	-0.56
CN1C(=O)c2cc(NS(C)(=O)=O)ccc2OC[C@@H]2O[C@@H](CC(=O)N3CCOCC3)CC[C@@H]21	-5.1*
OC[C@@H]1[C@@H](c2ccc(-c3ccc(F)cc3)cc2)[C@H]2CN(Cc3ccncc3)CCCCN12	5.3
SMILES	IDE exosite FP
Cc1cccc(-c2ccc([C@@H]3[C@@H](CO)N4CCCCN(C(=O)c5ccncc5)C[C@@H]34)cc2)c1	-3.1*
COCC(=O)N1CC(=O)N2[C@H](CO)[C@@H](c3ccc(C#Cc4cccc(OC)c4)cc3)[C@H]2C1	-1.2
O=C1N[C@H](c2ccccc2)COCc2cn(nn2)CC[C@H]1Cc1ccc(C(F)(F)F)cc1	0.57
O=C(c1ccccc1)N1CC(=O)N2[C@H](C1)[C@@H](c1ccc(/C=C/c3ccccc3)cc1)[C@@H]2CO	-2.6
CC(C)NC(=O)N1CCCCN2[C@H](CO)[C@H](c3ccc(C#CC4CC4)cc3)[C@H]2C1	-1.7
COc1cccc(C#Cc2ccc([C@H]3[C@@H](CO)N4C(=O)CN(C(=O)c5ccncc5)C[C@H]34)cc2)c1	-8.4*
